# Test results from PubChem BioAssay AID1452 (National Center for Advancing Translational Sciences (NCATS), 2008).
# About 190 (0.13%) of roughly 150,000 compounds were called active. Where a call stands in place of a potency, no number is given. Another 2% or so got no clear call; they are omitted. For the sample, actives were picked, then their nearest neighbours and some compounds at random. Values without a mark were called inactive. Calls follow the shape of the dose curve; as a rule, active = well fitted inhibition curve with a large enough effect; inconclusive = small, poorly fitted or top-dose-only effect; inactive = flat fitted curve, though single readings scatter.
# Biological target: Polyunsaturated fatty acid lipoxygenase ALOX12 (Homo sapiens) (UniProt P18054)
# Sequence (P18054 whole entry, looked up): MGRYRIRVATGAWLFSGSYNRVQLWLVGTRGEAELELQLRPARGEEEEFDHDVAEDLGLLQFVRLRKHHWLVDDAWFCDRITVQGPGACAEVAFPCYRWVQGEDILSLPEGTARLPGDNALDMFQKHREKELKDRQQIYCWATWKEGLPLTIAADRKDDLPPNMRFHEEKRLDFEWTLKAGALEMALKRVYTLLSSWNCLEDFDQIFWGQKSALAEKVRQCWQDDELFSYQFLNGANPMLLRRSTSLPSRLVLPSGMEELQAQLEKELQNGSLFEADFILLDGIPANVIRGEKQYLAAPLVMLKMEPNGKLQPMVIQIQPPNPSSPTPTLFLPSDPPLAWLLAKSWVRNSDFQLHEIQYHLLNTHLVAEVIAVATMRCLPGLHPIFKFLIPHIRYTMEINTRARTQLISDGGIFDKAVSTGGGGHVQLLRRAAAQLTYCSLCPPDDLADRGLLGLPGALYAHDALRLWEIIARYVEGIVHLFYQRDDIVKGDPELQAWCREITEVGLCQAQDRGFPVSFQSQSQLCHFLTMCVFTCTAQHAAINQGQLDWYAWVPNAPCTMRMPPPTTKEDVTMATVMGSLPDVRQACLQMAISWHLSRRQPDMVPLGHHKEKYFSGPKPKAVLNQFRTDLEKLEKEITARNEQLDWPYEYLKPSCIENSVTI
# Assay: qHTS Assay for Inhibitors of 12-hLO (12-human lipoxygenase); also: nearly all actives have a fitted effect of over 55% in size
# Conditions: purified 12-hLO, xylenol orange hydroperoxide absorbance; series mostly up to 57.1 µM
# Text: Assay Provider: Holman, T.R., University of California, Santa Cruz Screening Center PI: Austin, C.P. Screening Center: NIH Chemical Genomics Center [NCGC] Human lipoxygenase 12hLO is a member of the closely related lipoxygenase family of enzymes which catalyze the site-specific oxidation of arachidonic acid to various hormone precursor molecules and as such is a candidate for drug development in a variety of disease areas, such as cancer and inflammation. Inhibition of 12hLO activity was screened by utilizing arachidonic acid as a substrate. The extent of hydroperoxide product formation was measured by a secondary chromogenic reaction in which xylenol orange (XO, Sigma-Aldrich, cat. number 39,818-7) reacts with the ferric ions produced from the reaction between the hydroperoxide and ferrous ions. The Fe(III)-XO complex is characterized with red-shifted absorbance at 560 nm. A purified preparation of human 12hLO was supplied by Professor Ted Holman, University of California, Santa Cruz.
# Assay Protocol: Buffer: 25 mM Hepes pH 7.0, 0.01% Triton X-100. Reagents/Controls: Buffer in columns 3 and 4 as negative control (no enzyme). Substrate solution: 40 uM arachidonic acid (Sigma-Aldrich, St. Louis, MO) final concentration dispensed throughout the plate. Enzyme: 150 nM 12hLO final concentration in columns 1, 2, 5-48. Column 1 is neutral (100% activity). Column 2 contained pin-transferred titration of NDGA (nordihidroguaiaretic acid, Sigma-Aldrich, N 5023, top concentration 20 mM in DMSO, then 1:3 dilution in duplicate). (Dilution factor: 23 nL into 4 uL.) Chromogenic detection reagent (divalent iron/xylenol orange, Fe-XO): 200 uM xylenol orange plus 300 uM ferrous ammonium sulfate prepared freshly in 50 mM sulfuric acid. Assay Steps: Three uL of enzyme were dispensed to 1536-well Greiner black clear bottom plates. Compounds and controls (23 nL) were transferred via Kalypsys PinTool. The plates were incubated for 15 min at room temperature, and then 1 uL of substrate solution was added to start the reaction. After room temperature incubation for 30 minutes, 4 uL of Fe-XO solution was added to each well and the plates were incubated for 30 min. The absorbance at 405 and 573 nm were measured using ViewLux (Perkin-Elmer) High-throughput CCD imager and absorbance protocol settings. The 573-to-405 absorbance ratio was used to compute reaction progress.
# Potency is read from the fitted curve at half-maximal effect.
SMILES,Potency,"activity change, negative = inhibition"
CCCCS(=O)(=O)N1C2=NC(C(=O)OC)=C(C(=O)OC)[C@@H]3N(Cc4ccccc4)c4ccccc4[C@]23C[C@H]1C(=O)OC,,2.88% [at 11.4 µM]
Cc1cc(C)cc(OCC(=O)NNC(=O)CCN2C(=O)c3ccccc3C2=O)c1,,inactive
C/C(=C\c1ccccc1)C1NC(=O)c2c(sc3c2CCCC3)N1 (stereo unspecified),,inactive
COC(=O)CN1C(=S)N(c2ccccc2)C(=O)C1CC(=O)Nc1ccc(Cl)cc1 (stereo unspecified),,inactive
Cc1ccccc1-c1ccc(C(=O)O)s1,,1.22% [at 0.00818 µM]
CCCCC/C=C\C/C=C\CCCCCCCCCC(=O)O,,inactive
COc1cc(-c2cc(C(=O)OCC(=O)Nc3ccc4c(c3)OCO4)c3ccccc3n2)cc(OC)c1OC,,inactive
CC1CCCCN1S(=O)(=O)c1ccc(S(=O)(=O)N(CC(=O)Nc2ccccc2)Cc2cccs2)cc1 (stereo unspecified),,inactive
CCOC(=O)C1=C(NC(=S)NC(=O)c2ccccc2)c2ccccc2CC1(C)C,25.1 µM (active),
COc1cc(NC(=S)NCCSc2ccc(C)cc2)cc(OC)c1,20 µM (active),
N#C/C(=C/c1ccc(N2CCCCC2)o1)C(=O)NCCc1c[nH]c2ccccc12,,inactive
Cc1cc(N2CCOCC2)nc(-c2ccc(Br)cc2)n1,,inactive
Cn1nccc1CNC(=O)c1ccnn1C,,inactive
COc1ccc(-c2cc(C(F)(F)F)nc(SCC(=O)Nc3ccc4c(c3)OCO4)n2)cc1OC,,inactive
C=CCNC(=S)N/N=C/c1ccc(OCc2ccccc2)cc1,,inactive
C[C@H]1Cc2c(COc3ccccc3)nc3c(c2CO1)CN(C(=O)NCc1ccco1)CC3,,1.43% [at 11.4 µM]
COc1ccc(NS(=O)(=O)c2ccc(NC(=S)NC(=O)CC(C)C)cc2)cc1,15.8 µM (active),
CCOC(=O)c1cnc2ccc(F)cc2c1Nc1ccc2c(c1)OCCO2,,inactive
COc1ccc(Cl)cc1NC(=O)CNc1ccccc1F,,inactive
O=C(CNCc1ccc(F)cc1)Nc1ccccc1-c1ccccc1,,inactive
O=C1OCCN1C(=O)[C@H]1[C@H](c2ccccc2)C(c2ccc(F)cc2)=NN1c1ccccc1,,-8.19% [at 0.00818 µM]
O=C(Cn1nc(CNc2ccc(Cl)cc2)[n+]2c1CCCCC2)c1ccc(Cl)cc1,,inactive
CC1=C(/C=C/C(C)=C/C=C/C(C)=C/C=C/C=C(C)/C=C/C=C(C)/C=C/C(=O)[C@]2(C)C[C@@H](O)CC2(C)C)C(C)(C)C[C@H](O)C1,,-3.45% [at 0.00818 µM]
COc1cc(NS(=O)(=O)c2ccc(N=Cc3c(C)[nH]n(-c4ccccc4)c3=O)cc2)nc(OC)n1,,inactive
CCOC(=O)C1=C(N)N(c2ccc(C)cc2)C2=C(C(=O)CCC2)C1c1cccs1 (stereo unspecified),,inactive
Cc1ccc(NC(=O)Cn2nc(C)c3ccccc3c2=O)c(C)c1,,inactive
